Out of some 68,000 compounds screened, about 60 (0.09%) were called active. Only a sample is shown. Unmarked numbers belong to inactive results. The call rests on the fitted dose curve; in most records, active means well fitted curve in the direction sought with a large enough effect; inconclusive means small, poorly fitted or top-dose-only effect; inactive means flat fitted curve, though single readings scatter.
assay: qHTS Assay for Epigenetic Modulators; settings: mouse C127i GFP locus derepression, cytometry, 30 h; series mostly up to 46.1 µM; GFP derepression (activation): at the top concentration; further: % of control where 0% means no effect
Text: NIH Molecular Libraries Screening Centers Network [MLSCN] NIH Chemical Genomics Center [NCGC] MLSCN Grant: 1 X01 MH079860-01 Assay Provider: Elisabeth D. Martinez, University of Texas SW Medical Center NCGC Assay Overview: The Locus Derepression assay detects the derepression of a GFP reporter that is stably integrated in a region of the genome of murine c127i mammary cells that is presumably silenced. GFP transcription in this construct is controlled by a CMV promoter, which normally is strong and constitutively active. However, this line was selected for lack of constitutive expression of the GFP protein. GFP production can be induced by incubating the cells with histone deacetylase or DNA methyltransferase inhibitors. Compounds that cause derepression of the locus to express GFP are identified by enumerating GFP positive cells using a laser-scanning microplate cytometer. For further details of this screen and follow-up characterization, see R.L. Johnson, W. Huang, A. Jadhav, C.P. Austin, J. Inglese, E.D. Martinez, A Quantitative High-Throughput Screen Identifies Potential Epigenetic Modulators of Gene Expression, Analytical Biochemistry (2008) 375(2):237-48.
NCGC Assay Protocol Summary: Two hundred and fifty cells in 5 uL per well were dispensed into black, clear-bottom 1536-well plates. Twenty-three nL compound was transferred to the assay plate and cells were incubated 30 hours at 37 C. Medium was removed, cells were washed two times with PBS, and GFP-positive cells were enumerated as fluorescent objects between the sizes of 20 to 120 um width and depth using an Acumen Explorer. Keywords: NIH Roadmap, MLSCN, MLI, MLSMR, qHTS, NCGC, qHTS, HDAC, DNMT, HAT, DNA methyltransferases, histone acetyl transferases, histone deacetylases

Row | Compound | GFP derepression (activation)
1 | COc1ccc(CNC(=O)C2CCN(S(=O)(=O)N3CCOCC3)CC2)cc1 | 4.7%
2 | COc1ccc(C(CC(=O)O)NC(=O)Cc2ccccc2)cc1 (stereo unspecified) | 0.9%
3 | COC(=O)c1ccc(N(CC(=O)NC2CCCC2)C(=O)CNC(=O)c2ccco2)cc1 | -1.3%
4 | COc1ccc2[nH]c3c(=O)n(Cc4ccco4)cnc3c2c1 | 0.4%
5 | CCCSc1nc2c(c(=O)n(C)c(=O)n2C)n1Cc1ccc(C)cc1 | 4.3%
6 | O=C(CN1CCN(C(=O)c2cccc(F)c2)CC1)Nc1ccccc1F | 2.3%
7 | Cc1cc(N(C)C)cc(C)[n+]1[O-] | -2.2%
8 | O=C(c1cccc(F)c1)N1CCC2(CCCN(Cc3ccncc3)C2)CC1 | 0% [at 9.22 µM]
9 | O=c1[nH]c(=O)n([C@H]2C[C@H](O)[C@H](CO)O2)cc1Br | 0%
10 | Cc1cccc(NC(=O)CSc2nc3c(c(=O)[nH]2)CCC3)c1C | 0%
11 | Cc1nn(-c2ccccc2)c2[nH]c(C(F)(F)F)cc(=O)c12 | -2.9%
12 | COC(=O)c1cc(C(=O)OC)cc(N2C(=O)CC(N3CCN(c4ccccc4)CC3)C2=O)c1 (stereo unspecified) | 5.1%
13 | CSCCC(NS(=O)(=O)/C=C/c1ccccc1)C(=O)N1CCC(C)CC1 (stereo unspecified) | -1.5%
14 | C=CCc1cccc2cc(C(=O)OCC)c(=O)oc12 | 0.1%
15 | COC(=O)c1ccc(CSc2ccccc2C)o1 | 2.1%
16 | CCN(c1ccccc1)S(=O)(=O)c1cccc(C(=O)O)c1 | 1.2%
17 | COCCn1c(=O)c(-c2cccs2)nc2cnc(N3CCN(C)CC3)nc21 | -2.7% [at 9.22 µM]
18 | CN(Cc1ccco1)c1ncncc1-c1ccoc1 | 3.4% [at 9.22 µM]
19 | CN/C(=C\[N+](=O)[O-])NCCSCc1csc(CN(C)C)n1 | 0% [at 20.6 µM]
20 | Cc1cccc(Cn2c(N3CCN(c4ccccc4)CC3)nc3c2c(=O)n(C)c(=O)n3C)c1 | 0%
21 | O=C(c1ccc(=O)[nH]c1)N(Cc1ccco1)C1(C(=O)NC2CCCCC2)CCCCC1 | -2.2%
22 | CCCCC(CC)C(=O)Nc1ccc(Cl)cn1 (stereo unspecified) | -1.7%
23 | O=C(Nc1ccccc1)N[C@H]1C[C@H](C(=O)O)Nc2cc(Cl)cc(Cl)c21 | 0%
24 | CC1(C)CC(=O)c2cc(OCC(=O)NCC3CCCO3)ccc2O1 (stereo unspecified) | -1%
25 | COc1ccccc1CN1CC2(CCN(S(=O)(=O)c3ccccc3)CC2)C1 | -2.3% [at 9.22 µM]
26 | COc1ccc2[nH]c3cc4c(=O)c5cc(OC)ccc5[nH]c4cc3c(=O)c2c1 | 1.1% [at 9.22 µM]

Row | Compound | GFP derepression (activation)
27 | Oc1c(C(c2ccccn2)N2CCOCC2)ccc2cccnc12 (stereo unspecified) | 1.6%
28 | Cc1ccc(C(c2nnnn2C(C)(C)C)N2CCc3ccccc3C2)cc1 (stereo unspecified) | -2.3%
29 | CCOC(=O)C1(C(F)(F)F)N=C(N(C)C)OC(N(C)C)=N1 | 0%
30 | CCC[C@H]1C(=O)N2C(N(C)C)=Nc3ccc(C)cc3N2C1=O | 1.7% [at 20.6 µM]
31 | Cc1cc(N2CCCCC2)nc2ccc(Cc3ccc4nc(N5CCCCC5)cc(C)c4c3)cc12 | -2.2% [at 9.22 µM]
32 | CCOCC(=O)Nc1cc(OC)c(Cl)cc1OC | 0%
33 | COCc1nc2ccccc2n1Cc1ccccc1Br | 2.1%
34 | O=C(NC1CCCCC1)n1c(=O)oc2cc(S(=O)(=O)N3CCCCC3)ccc21 | -7.3%
35 | COCCn1c(=O)c(-c2cccs2)nc2cncnc21 | 2.3% [at 9.22 µM]
36 | O=C(COC(=O)c1ccc2c(c1)OCCO2)NCc1ccccc1 | 1.1%
37 | Cc1ccccc1-c1nc(N(C)Cc2ccco2)c2ccccc2n1 | -2.9% [at 9.22 µM]
38 | COCCn1c(=O)c(-c2ccc(OC)cc2)nc2cnc(Oc3cccc(Cl)c3)nc21 | -2.7% [at 9.22 µM]
39 | O=c1c(-c2ccc(F)cc2)nc2cnc(N3CCOCC3)nc2n1-c1ccccc1 | 2.3% [at 9.22 µM]
40 | NC(=O)C1(N2CCCCC2)CCN(C(=O)c2ccc(C#Cc3ccccc3)o2)CC1 | 0.2%
41 | Nc1ccc(-c2nnc(-c3ccc(-c4ccccc4)cc3)o2)cc1 | 1.6%
42 | COc1ccc(Cl)cc1NC(=O)C1CC(=O)N(c2ccc(F)cc2)C1 (stereo unspecified) | 0%
43 | CC1C(c2ccccc2)=[N+]([O-])C2(CCCC2)N1O (stereo unspecified) | 5%
44 | S=c1c2[nH]cnc2ncn1CCSc1ncnc2nc[nH]c12 | 3.4% [at 9.22 µM]
45 | CN1CCN(c2ncncc2-c2ccc(C(=O)N(C)C)cc2)CC1 | -2.3% [at 9.22 µM]
46 | CCCCCNC(=O)Cc1ccc(OC)cc1 | 3.3%
47 | COC(=O)c1ccc(CSc2nncn2C)cc1 | 15.3%
48 | CC(C)(C)NC(=O)NC(=O)COC(=O)Cn1c(C(F)(F)F)nc2ccccc21 | -1.3%
49 | CC(C)[C@H](CO)Nc1nc(Nc2cc(N)cc(Cl)c2)c2ncn(C(C)C)c2n1 | -2.5%
50 | C[C@@H](N)[C@@H](C)Cc1ccccc1 | 0% [at 9.22 µM]
51 | Cc1cc(NC(=O)CCC(=O)N(c2ccccc2)C(C(=O)NC2CCCC2)c2ccncc2)no1 (stereo unspecified) | 1%

From PubChem BioAssay AID597 (National Center for Advancing Translational Sciences (NCATS), 2007)
